M1 PAM parental: nonselective activator or artifact in parental CHO-K1 calcium assay. ATP EC20, Fluo-8 calcium fluorescence; 0% at ATP EC20, 100% at ATP max. activation, % at 3 µM. 360,000 tested, 0.02% active;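 active means activation above the run cutoff, the mean activation of all test compounds plus 3 SD, cut at about 40% in these data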;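 further: peak over basal fluorescence ratio in a 140 s read after ATP addition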
CHRM1 agonist: human M1 muscarinic receptor agonism. P11229. CHO-K1 hM1, Fluo-8 calcium fluorescence, agonist mode; 0% DMSO, 100% acetylcholine EC100. activation, % at 3 µM. 360,000 tested, 0.33% active;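 active means activation above the run's mean compound activation plus 3 SD, cut at about 16% in these data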;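 further: peak over basal fluorescence ratio within a 140 s kinetic read after compound addition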
Target sequence (P11229 whole entry, looked up): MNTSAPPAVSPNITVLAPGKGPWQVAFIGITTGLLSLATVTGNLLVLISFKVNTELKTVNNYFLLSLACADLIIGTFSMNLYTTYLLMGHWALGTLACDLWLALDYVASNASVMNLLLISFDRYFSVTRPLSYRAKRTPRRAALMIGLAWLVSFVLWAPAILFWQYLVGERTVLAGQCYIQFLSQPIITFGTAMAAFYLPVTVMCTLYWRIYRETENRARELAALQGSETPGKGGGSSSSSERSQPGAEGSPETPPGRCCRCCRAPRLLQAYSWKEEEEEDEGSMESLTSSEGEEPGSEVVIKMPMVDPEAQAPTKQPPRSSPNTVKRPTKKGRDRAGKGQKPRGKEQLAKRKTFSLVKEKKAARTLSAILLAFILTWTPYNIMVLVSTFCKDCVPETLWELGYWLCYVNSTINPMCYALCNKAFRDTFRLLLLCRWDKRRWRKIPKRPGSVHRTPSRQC
CHO-K1 Ca antag: M1 antagonist counterscreen hit in parental CHO-K1 cells | ATP-induced calcium, Fluo-8 fluorescence | inhibition, % at 3 µM | 360,000 tested, 0.6% active | AID 602250;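 active means inhibition above a per-plate cutoff, the plate's mean sample inhibition plus 3 SD, cut at about 24% in these data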
M1 antag: antagonists of human M1 muscarinic receptor; 360,000 tested, 1.3% active; inhibition, % at 3 µM; AID 588852; CHO-K1 hM1, Fluo-8 calcium fluorescence, ACh EC80 antagonist; P11229;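 active means percent inhibition above its own plate's cutoff, namely the mean of that plate's compound wells plus 3 SD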;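 further: peak over basal fluorescence ratio during 140 s after agonist addition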
M1 ag parental: M1 agonist counterscreen hit in parental CHO-K1 cells. Fluo-8 calcium fluorescence; scaled to maximal ATP response, vehicle zero. activation, % at 3 µM. 360,000 tested, 0.48% active. AID 602248; in the data active means activation above about 15%;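 further: untransfected CHO-K1 host cells lacking M1 receptor as counterscreen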
M1 PAM: positive allosteric modulators of human M1 muscarinic receptor; activation, % at 3 µM; CHO-K1 hM1, Fluo-8 calcium fluorescence, ACh EC20; 0% = ACh EC20, 100% = maximal ACh; 360,000 tested, 0.088% active; AID 588819; in the data active means activation above about 19%, passing the limit was not always enough
Each line names hits and unclear results; the compound was inactive in the other large screens. An excerpt weighted towards active compounds, which were near 2.4% of everything screened.

Cc1cc(C)c(OCC(=O)NCC(c2ccco2)N2CCCCC2)c(C)c1 (stereo unspecified)	none
CCN(CC)c1ccc2cc(C(C)=O)c(=O)oc2c1	none
CN(c1ccc(F)cc1)S(=O)(=O)c1ccc(Cl)c(C(=O)Nc2ccc3c(c2)CCC3)c1	none
COC(=O)c1cccc(C23CC4(C2)[C@H](CN(C)[C@@H]4c2ccccc2)C3c2ccccc2)c1 (stereo partly specified)	M1 antag 64
CCCN(CC#CC(O)(c1ccccc1)c1cccnc1)CCC (stereo unspecified)	none
CN1CCn2cnc(C(=O)NCc3ccccc3)c2C1=O	none
CCOC(=O)c1cc(C(=O)Nc2ccccc2F)nn1C	none
CN1CCN(C=Nc2nc3ccccc3nc2N2CCCC2)CC1	M1 antag 34
CCCCCCOC1(c2ccccc2)OC(=O)c2ccccc21 (stereo unspecified)	none
N#C/C(=C\c1ccccn1)c1nc2ccccc2s1	CHRM1 agonist 27.6, CHO-K1 Ca antag 34.4, M1 ag parental 33.9
COC(=O)c1cc(S(=O)(=O)N2CCN(c3ccc(F)cc3)CC2)cn1C	M1 ag parental 19.9
O=C(N/N=C/c1ccccc1)c1cc[n+]([O-])cc1	none
COc1cccc(CN(C)C(=O)c2cc(COc3c(F)cccc3F)on2)c1	none
COc1ccc(N2CC(NC(=O)Nc3ccccc3)CC2=O)cc1 (stereo unspecified)	M1 ag parental 15.3
CC(C)CNS(=O)(=O)c1ccc(CCC(=O)NCc2cccnc2)cc1	none
COc1cc(/C(C)=N/N2CCN(Cc3ccc(C)cc3)CC2)ccc1O	none
S=c1[nH]nc(CCc2ccccc2)n1Cc1ccccc1	none
Cc1ccc(CN2CCC[C@]3(N[C@H](c4ccc(C)cc4)[C@@H]4C(=O)N(C)C(=O)[C@@H]43)C2=O)cc1	none
O=C(Nc1ccc(CN2CCOCC2)cc1)c1ccc(-c2cccc(Cl)c2)o1	none
CCN(Cc1ccc(OC)c(COC)c1)CC1CCCN(CCc2cccc(F)c2)C1 (stereo unspecified)	none
Cc1ccc(S(=O)(=O)NC(C)(C)CN2CCCCC2)cc1	none
O=C(/C(=C\c1ccccc1)c1nc2ccccc2[nH]1)c1ccc(Cl)cc1	none
N#CCc1c(C#N)c(N)nc(N2CCN(C=O)CC2)c1C#N	CHO-K1 Ca antag 24
Cc1cc(C)c(NC(=O)CSc2nnc(CNC(=O)c3c(F)cccc3Cl)o2)c(C)c1	none
CCCCCCCCCCCCCCCC[n+]1ccc(/C=N/O)cc1	M1 antag 31
CCOc1ccc(-n2c(-c3ccc(Br)cc3)c[n+]3c2CCCCC3)cc1	M1 antag 30
CCOC(=O)C1CCN(C(=O)/C(=C/c2ccccc2)NC(=O)c2ccccc2)CC1	M1 ag parental 16
CN(C)CCNC(=S)Nc1ccc(Cl)cc1	M1 PAM 25
COC(=O)c1cccc(C23CC4(C2)[C@H](CN(C)[C@@H]4c2ccccc2)C3c2ccc(C(F)(F)F)cc2)c1 (stereo partly specified)	none
CC1(c2ccc(OC(F)F)cc2)NC(=O)N(CC(=O)Nc2cccc(F)c2)C1=O (stereo unspecified)	CHRM1 agonist 45, CHO-K1 Ca antag 44, M1 antag 40, M1 ag parental 32
O=S(=O)(CCN1CCN(C(c2ccccc2)c2ccccc2)CC1)C(F)(F)F	M1 antag 77.3
O=C(NC(=S)Nc1nc(-c2ccc([N+](=O)[O-])cc2)cs1)c1ccco1	none
CCN(CC)c1ccc(NC(=O)CSc2nc3ccccc3c(=O)n2-c2cc(S(=O)(=O)N(C)C)ccc2C)cc1	CHO-K1 Ca antag 24.1
O=c1[nH]c2ccc(N/C(=N/S(=O)(=O)c3ccccc3)c3ccccc3)cc2[nH]1	CHO-K1 Ca antag 27
COCCn1c(SCC(=O)Nc2ccc3[nH]c(=O)[nH]c3c2)nc2ccccc21	M1 antag 38.2
CC(=O)c1c(C)[nH]c(C(=O)COC(=O)C2CC2)c1C	none
CCN(c1cccc(C)c1)S(=O)(=O)c1ccc2c3c(cccc13)C(=O)N2	CHO-K1 Ca antag 28
O=C(NCCOc1ccccc1)c1ccccc1NC(=O)C1CCCO1 (stereo unspecified)	M1 ag parental 18
O=C(Cc1cccs1)NNC(=S)NCc1ccco1	none
O=C(CN1CCN(Cc2ccc(Cl)cc2)C1=O)NCCCN1CCN(c2ccc(F)cc2)CC1	none
Cc1ccc(S(=O)(=O)c2c(N)n(NC(=O)c3ccccc3C)c3nc4ccccc4nc23)cc1	none
COc1ccc2cc(C(=O)/C=C/c3cc(OC)c(OC)c(OC)c3)ccc2c1	none
CCCC[C@@H]1CNCCN1CCc1cc(C(F)(F)F)cc(C(F)(F)F)c1	M1 antag 34
Cc1ccc(-n2nc3c(c2NC(=O)C(C)(C)C)CSC3)c(C)c1	none
CCOc1cc(CN2CCCC(C(=O)c3cccc(C(F)(F)F)c3)C2)ccc1O (stereo unspecified)	M1 antag 32
COC(=O)CCN(C(=O)c1ccc(N2CCCCC2)c([N+](=O)[O-])c1)c1ccccn1	M1 ag parental 20
CCC[C@@H](CN1CCC[C@H]1CN1C(N)=NC[C@@H]1Cc1ccccc1)N1C[C@@H](Cc2ccccc2)N(CCCC2CCCC2)C1=N	none
O=C1N(c2ccccc2)C[C@@H]2C[C@@H](c3cccc4c3OCO4)N3CCC[C@@]123	M1 antag 49
Cc1cccc(OCC(=O)N/N=C\c2cccn2C)c1C	none
COc1ccc(CCN2CC(C(=O)NCCCc3ccncc3)CCC2=O)cc1 (stereo unspecified)	CHO-K1 Ca antag 25
O=C(Nc1ccc(Cl)cc1)c1ccc(CN2CCc3ccccc3C2)cc1	none
Cn1ccnc1SCC(=O)n1c2c(c3ccccc31)CCCC2	none
CC(C)Nc1nnc(SCC(=O)Nc2ccc3c(c2)C(=O)c2ccccc2C3=O)s1	M1 antag 31
Cc1cc(C)cc(SCc2noc(C(=O)NC(C)C)c2C(=O)O)c1	none
CCOc1ccc(NCc2cccn2-c2nnc(N3CCC(C(=O)NCCCN4CC(C)CC(C)C4)CC3)s2)cc1 (stereo unspecified)	M1 antag 98
COc1ccc(-c2nnc3sc(COc4ccccc4)nn23)cc1	none
CC(C)N(CC#CCC(O)(c1ccccc1)c1ccccc1)CCO	none
